Only some compounds are listed: those with a hit (about 7.8% of all), similar ones and a draw of the others.
NOMO-1 viab = STK33 inhibitor candidate reducing NOMO-1 cell viability; AID 2330; NOMO-1 AML viability, CellTiter-Glo luminescence, 72 h; inhibition, % (test concentration not listed); hit rate 7.5% among 37,000; in the data active = inhibition above about 80%; inconclusive = no clear call, values can overlap the other calls
Shh pathway inh = Sonic Hedgehog pathway inhibition. Shh-LIGHT2 Gli-luciferase reporter, 30 h. inhibition, % (no concentration beside the values). hit rate 2.1% among 22,000. AID 2313;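 active = mean inhibition across valid replicates above about 65%, limit read from the data; inconclusive = mean under the limit, yet half or more replicates past it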;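 also: pathway switched on by Shh-conditioned medium diluted 1 in 25 in low serum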
MITF inh = inhibitors of MITF; inhibition, % (test concentration not listed); hit rate 0.28% among 37,000; TRPM1 promoter luciferase, luminescence, 24 h; AID 2240; in the data active = inhibition above about 85%; inconclusive = no clear call, values can overlap the other calls; inactive = below about 68%;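 also: human melanocyte line stably carrying TRPM1 promoter luciferase reporter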
The depositor's hits bear a star; ? = inconclusive; · = no result shown; ! = repeats disagree.

SMILES	NOMO-1 viab	Shh pathway inh	MITF inh
C[C@H]1CN([C@@H](C)CO)C(=O)c2cc(NC(=O)Cc3cn(C)c4ccccc34)ccc2O[C@@H]1CN(C)C(=O)Nc1cccc2ccccc12	5	·	13
Cc1cccc(NC(=O)CSc2nnc(-c3ccc(Br)cc3)o2)c1C	-11	·	-4
C[C@H](CO)N1C[C@H](C)[C@@H](CN(C)Cc2ccc(Cl)c(Cl)c2)Oc2c(NC(=O)C3CCOCC3)cccc2C1=O	34	-2	-10
C[C@@H]1CN([C@@H](C)CO)C(=O)Cc2cc(NS(C)(=O)=O)ccc2O[C@@H]1CN(C)CC1CCCCC1	1	-19	5
C[C@@H]1CN([C@@H](C)CO)C(=O)Cc2cc(NC(=O)Cn3cnnn3)ccc2O[C@@H]1CN(C)C(=O)Nc1ccc2c(c1)OCO2	-5	-10	-5
CCc1c(O)c(Cc2ccccc2)c(=O)n(-c2nccs2)c1-c1ccccc1	33	-35	-11
C[C@@H]1O[C@@H](O[C@@H]2[C@@H](O)[C@H](O[C@@H]3[C@@H](O)[C@H](C)O[C@@H](O[C@H]4[C@H](O[C@H]5CC[C@@]6(C)C(CC[C@]7(C)C6CC=C6[C@@H]8CC(C)(C)CC[C@]8(C(=O)O)CC[C@]67C)[C@]5(C)CO)OC[C@H](O)[C@@H]4O)[C@@H]3O)O[C@H](CO)[C@H]2O[C@@H]2O[C@H](CO)[C@@H](O[C@@H]3OC[C@@H](O)[C@H](O)[C@H]3O)[C@H](O)[C@H]2O)[C@H](O)[C@H](O)[C@H]1O (some centres not stated)	114*	78*	-4
COc1ccc(NC(=O)N(C)C[C@H]2Oc3ccc(NS(=O)(=O)c4ccc(Cl)cc4)cc3CC(=O)N([C@@H](C)CO)C[C@H]2C)cc1	8	67*	-12
Cc1cc(C)cc(NC(=O)COc2ccc3cc(-c4ccccc4)c(=O)oc3c2)c1	66	·	-24
Nc1cc2ncnc(Nc3cccc(Br)c3)c2cc1N	12	-38	-6
C[C@H](CO)N1C[C@H](C)[C@H](CN(C)Cc2ccc(Oc3ccccc3)cc2)Oc2c(NC(=O)c3nc4ccccc4s3)cccc2C1=O	43	-8	11
COC(=O)c1sc(SC)c(C#N)c1-c1cccc(Cl)c1	13	22	1
Cc1ccc(S(=O)(=O)N(C)C[C@H]2Oc3ccc(NC(=O)CCCCCC(=O)Nc4ccccc4N)cc3C(=O)N([C@@H](C)CO)C[C@@H]2C)cc1	14	·	5
Cc1ccc2c(C)c(C(=O)Nc3sc4c(c3C(=O)NCC3CCCO3)CCCC4)oc2c1 (configuration not stated)	114*	·	-5
C[C@@H]1CN([C@H](C)CO)C(=O)c2cc(NC(=O)Cc3ccccc3)ccc2O[C@@H]1CN(C)Cc1ccc(C(=O)Nc2ccccc2N)cc1	105*	·	-29
CCOc1ccccc1NC(=O)c1ccccc1N(C)S(=O)(=O)c1ccc(C)cc1	46	·	4
C[C@@H]1CN([C@H](C)CO)C(=O)c2cc(NC(=O)Cc3cn(C)c4ccccc34)ccc2O[C@@H]1CN(C)C(=O)Nc1ccc(C(F)(F)F)cc1	65	21	44
CN(CC(=O)Nc1cccc(F)c1)S(=O)(=O)c1ccccc1	26	·	-9
CC(C)=CCc1cc(O)ccc1O[C@@H]1O[C@H](CO)[C@@H](O)[C@H](O)[C@H]1O	18	-30	-17
Cc1noc(C)c1NC(=O)Nc1ccc2c(c1)CC(=O)N([C@H](C)CO)C[C@H](C)[C@H](CN(C)CC1CC1)O2	15	·	0
C[C@H](CO)N1C[C@H](C)[C@H](CN(C)CC2CCCCC2)Oc2ccc(NS(=O)(=O)c3ccc(Cl)cc3)cc2CC1=O	97*	41	-11
C[C@@H]1CN([C@@H](C)CO)C(=O)c2cccc(NC(=O)c3ccc(-c4nccs4)cc3)c2O[C@@H]1CN(C)Cc1ccc(C(F)(F)F)cc1	88*	62	37
CC1CN(c2nc3ccccc3nc2SCC(=O)Nc2ccccc2)CC(C)O1 (configuration not stated)	88*	-36	-12
CCOC(=O)c1cc(C)nc(Sc2ccccc2NC(=O)c2cccc(C(F)(F)F)c2)c1C#N	114*	1	-1
Cc1ccc(S(=O)(=O)Nc2ccc3c(c2)CC(=O)N([C@H](C)CO)C[C@H](C)[C@H](CN(C)CC2CCCCC2)O3)cc1	99*	32	-12
SMILES	NOMO-1 viab	Shh pathway inh	MITF inh
COc1ccc(/C=C/C=N/n2c(SC)nnc2-c2ccccc2)cc1	?	54	14
Cc1noc(C)c1S(=O)(=O)Nc1ccc2c(c1)C(=O)N([C@H](C)CO)C[C@H](C)[C@H](CN(C)Cc1ccc3c(c1)OCO3)OCCCC[C@@H](C)O2	26	?	-5
COC(=O)c1ccc(NC(=O)CN(c2ccc(Cl)cc2C)S(C)(=O)=O)cc1	5	·	-19
CNCCC(Oc1ccc(C(F)(F)F)cc1)c1ccccc1 (configuration not stated)	119*!	0	-2
CCc1ccc(OCCCn2cc(/C=C3/C(=N)N4C=CSC4=NC3=O)c3ccccc32)cc1	54	24	13
CCOC(=O)c1ccc(NC(=O)c2ccco2)cc1	8	-115	17
COc1ccc(NC(=O)Nc2ccc3c(c2)CC(=O)N([C@H](C)CO)C[C@@H](C)[C@H](CN(C)Cc2ccc(Cl)c(Cl)c2)O3)cc1	85*	0	23
Cc1ccc(S(=O)(=O)Nc2ccc3c(c2)C(=O)N([C@H](C)CO)C[C@H](C)[C@H](CN(C)CC2CC2)OCCCC[C@@H](C)O3)cc1	16	-18	-15
C[C@H]1CN([C@@H](C)CO)C(=O)Cc2cc(NS(=O)(=O)c3ccccc3)ccc2O[C@H]1CN(C)C(=O)Nc1ccc(C(F)(F)F)cc1	4	-20	-7
O=C(c1ccc(O)cc1)N1Cc2ccccc2NC1=S	0	-73	-99
CSc1ccc(S(=O)(=O)NCc2ccccn2)cc1	13	·	-20
C[C@H](CO)N1C[C@H](C)[C@H](CN(C)Cc2ccc(C(F)(F)F)cc2)Oc2ccc(NS(C)(=O)=O)cc2CC1=O	19	-11	-7
Cc1ccc(S(=O)(=O)N(C)C[C@H]2Oc3c(NC(=O)Nc4ccc(F)cc4)cccc3C(=O)N([C@@H](C)CO)C[C@H]2C)cc1	98*	14	50
C[C@@H]1CN([C@H](C)CO)C(=O)c2cccc(NC(=O)c3nc4ccccc4s3)c2O[C@H]1CN(C)Cc1ccc(C(=O)Nc2ccccc2N)cc1	120*	·	40
C[C@H]1CN([C@@H](C)CO)C(=O)c2cc(NC(=O)c3ccncc3)ccc2O[C@H]1CN(C)C(=O)Nc1ccc2c(c1)OCO2	10	·	2
C[C@@H]1CN([C@@H](C)CO)C(=O)c2cccc(NC(=O)C3CC3)c2O[C@H]1CN(C)C(=O)Nc1cccc2ccccc12	3	25	5
C[C@@H]1CCCCO[C@@H](CN(C)C(=O)Nc2cccc3ccccc23)[C@@H](C)CN([C@H](C)CO)C(=O)c2cc(NC(=O)NC3CCCCC3)ccc2O1	58	-10	2
COc1ccc(NC(=O)Nc2cccc3c2O[C@H](CN(C)C(=O)Nc2ccc(F)cc2)[C@H](C)CN([C@H](C)CO)C3=O)cc1	28	-21	-4
C[C@@H]1CN([C@H](C)CO)C(=O)c2cc(NS(=O)(=O)c3ccc(Cl)cc3)ccc2O[C@H]1CN(C)Cc1ccccc1	10	-3	-3
C[C@@H]1CN([C@H](C)CO)C(=O)c2cccc(NC(=O)Nc3ccc4c(c3)OCO4)c2O[C@@H]1CN(C)Cc1ccc(Oc2ccccc2)cc1	32	-14	-2
C[C@@H]1CN([C@@H](C)CO)C(=O)c2cc(NC(=O)Nc3ccccc3)ccc2O[C@H]1CN(C)S(C)(=O)=O	3	16	-11
O=C(CN1C(=O)C2C3C=CC(C4CC34)C2C1=O)Nc1ccc(Oc2ccc(Br)cc2)cc1 (configuration not stated)	86*	·	72
C[C@@H]1CN([C@H](C)CO)C(=O)Cc2cc(NC(=O)Nc3ccc(C(F)(F)F)cc3)ccc2O[C@@H]1CN(C)C(=O)Nc1ccccc1	39	-11	7
C[C@@H]1CN([C@@H](C)CO)C(=O)c2cc(NC(=O)Nc3ccc(C(F)(F)F)cc3)ccc2O[C@@H]1CN(C)Cc1ccc(Oc2ccccc2)cc1	117*	·	27

High-throughput results as filed in PubChem BioAssay.
